Results on 22 compounds are retold here after PubChem BioAssay (NCATS).

Each structure is given as a SMILES string. Results filed as inconclusive are left out. Unmarked numbers belong to inactive results. Calls of active or inactive are those of the source. Calls follow the shape of the dose curve; as a rule, active = well fitted inhibition curve with a large enough effect; inconclusive = small, poorly fitted or top-dose-only effect; inactive = flat fitted curve, though single readings scatter.

Common to all, as to assay: Cytotoxic Profiling of Annotated Libraries Using Quantitative High-Throughput Screening (AID 1296008); also: nearly all actives have a fitted effect of over 60% in size
Common to all, as to settings: Five cell lines viability, CellTiter-Glo ATP luminescence, 48-72 h; max response: stronger effect = lower value

In one assay the test system is CRL-7250. In a few lines: (§1)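 Compounds were pin-transferred onto cells and incubated 48 or 72 hr at 37 degree Celsius, 95% humidity. CellTiter-Glo was added, plates sat 10 min at room temperature, then ATP-coupled luminescence was imaged as the viability read-out.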
A further assay relates to HaCat. The essentials:
as §1

A further assay relates to KB-3-1. The essentials: as §1
The test system of a further assay is NIH3T3. In a few lines:
as §1
% is scaled to controls: 0 for no effect and ±100 for the full control effect; potency is read from the fitted curve at half-maximal effect.

On to `CNCc1cc(-c2ccccc2F)n(S(=O)(=O)c2cccnc2)c1`, for which the max response with CRL-7250 was -3.13%; with HaCat it was -5.62%; in the assay on KB-3-1, -0.384%; in the assay with NIH3T3, 0.556%.

`COc1ccc(C(=O)Nc2c(Cl)cncc2Cl)cc1OC1CCCC1`: the max response with CRL-7250 is -3.72%; in the assay on HaCat, -24.5%; with KB-3-1, -14.8%; in the assay on NIH3T3, -4.74%.

For `c1cc(-c2cnn3cc(-c4ccc(N5CCNCC5)cc4)cnc23)c2cccnc2c1`, in the assay with CRL-7250, the call was inactive. Also, the max response is 0.937% in the assay with HaCat and -2.87% in the assay with NIH3T3. The Potency with KB-3-1 is 4.11 µM (active).

In the case of `CC(C)(CO)c1cc2cc(NC(=O)C3(c4ccc5c(c4)OC(F)(F)O5)CC3)c(F)cc2n1CC(O)CO` (stereo not drawn), the call with CRL-7250 and in the assay on KB-3-1 was inactive. Also, the max response in the assay on HaCat is -17.2%; with NIH3T3, -6.55%.

Consider `O=C(c1ccc(Cl)cc1)N1CCN(c2ccnc3cc(Cl)ccc23)CC1`, for which the max response is 3.03% with CRL-7250, -18.2% in the assay on HaCat, -24.7% with KB-3-1 and -1.68% with NIH3T3.

Turning to `C=C1C(=O)OC[C@@H]1C/C=C(\C)CC1CC(C)C(=O)O1` (stereo partly drawn), the max response with CRL-7250 was -16.8%; in the assay with HaCat, 2.44%; in the assay with NIH3T3 it was -3.27%. Besides, the compound was classed as inactive in the assay with KB-3-1.

`C[C@@H]1O[C@@H](O[C@H]2[C@H](OC(=O)[C@]34CCC(C)(C)C[C@H]3C3=CCC5[C@@]6(C)C[C@H](O)[C@H](O[C@@H]7O[C@H](C(=O)O)[C@@H](O)[C@H](O)[C@H]7O)[C@@](C)(CO)C6[C@H](O)C[C@@]5(C)[C@]3(C)C[C@H]4O)O[C@@H](CO)[C@@H]2O)[C@H](O)[C@H](O)[C@H]1O[C@@H]1OC[C@@H](O)[C@H](O[C@H]2OC[C@](O)(CO)[C@H]2O)[C@H]1O` (stereo partly drawn): in the assay with CRL-7250, the compound was called inactive. In addition, the max response in the assay on HaCat is -2%; in the assay on KB-3-1 it was -0.0365%; in the assay on NIH3T3, -0.318%.

As to `COC(=O)CC[C@@H](C)C1CCC2C3CCC4C[C@H](OC(C)=O)CCC4(C)C3C[C@H](O)C21C` (stereo partly drawn), the max response in the assay on CRL-7250 is -0.684%; in the assay with HaCat, -5.91%; in the assay on KB-3-1, 9.49%. Moreover, in the assay on NIH3T3, the compound was called inactive.

For the compound `COc1c(C)cc(NC(=O)c2nn(Cc3ccc(F)cc3)c3c2CN(C(=O)c2ccc[nH]2)C[C@]3(C)C(N)=O)cc1C`, the values for the max response with CRL-7250, in the assay on HaCat and in the assay with NIH3T3 were -1.93%, -0.617% and -14%, respectively. The compound was classed as inactive in the assay on KB-3-1.

Regarding `O=C(NCCN1CCN(c2cccc3c2OCCO3)CC1)c1ccc(F)cc1`, the max response with CRL-7250 was 2.38%; in the assay with HaCat it was -12.9%; in the assay with KB-3-1, -10.3%; with NIH3T3, 2.39%.

Take `O=C(NC[C@H](O)CN1CCc2ccccc2C1)c1ccnc(NC2CCC2)c1`: the max response is -5.29% in the assay with CRL-7250, -27.8% with HaCat, -4.24% in the assay with KB-3-1 and -20.6% in the assay on NIH3T3.

On to `CN(C)c1ccnc2sc3c(=O)n(N4CCCCCC4)cnc3c12`, for which the max response was -8.13% in the assay on CRL-7250, 1.16% in the assay on HaCat, 7% with KB-3-1 and 4.09% in the assay on NIH3T3.

Consider `CC(=O)O[C@@H]1[C@@H](O)[C@H](O[C@@H]2[C@@H](O)[C@@H](O)[C@H](O[C@H]3[C@H](O[C@H]4[C@H](O[C@H]5CC[C@@]6(C)C(CC[C@]7(C)C6CC=C6[C@@H]8CC(C)(C)CC[C@]8(C(=O)O)CC[C@]67C)[C@]5(C)CO)O[C@H](CO)[C@@H](O)[C@@H]4O)OC[C@@H](O)[C@@H]3O)O[C@H]2C)OC[C@H]1O` (stereo partly drawn), for which the max response with CRL-7250 was -25.8%; with HaCat it was 3.54%; with KB-3-1 it was 9.51%; in the assay on NIH3T3 it was 3.03%.

In the case of `Fc1ccc(-c2nc(-c3ccccc3F)[nH]c2-c2ccncc2)cc1`, the figures for the max response in the assay on CRL-7250, with HaCat and with NIH3T3 were 3.37%, 4.02% and 4.47%, respectively. The compound was classed as inactive in the assay with KB-3-1.

As for `COc1cc(CCc2cc(NC(=O)c3ccc(N4CC(C)NC(C)C4)cc3)n[nH]2)cc(OC)c1` (stereo not drawn), the figures for the Potency in the assay with CRL-7250, with KB-3-1 and in the assay with NIH3T3 were 9.2 µM (active), 11.6 µM (active) and 14.6 µM (active), respectively. The max response in the assay with HaCat was 4.79%.

`CC1(C)CCC2(C(=O)OC3OC(COC4OC(CO)C(O)C(O)C4O)C(O)C(O)C3O)CCC3(C)C(=CCC4C5(C)CCC(OC6OCC(O)C(O)C6O)C(C)(C)C5CCC43C)C2C1O` (stereo not drawn): the max response with CRL-7250 is -0.133%; in the assay on HaCat it was -3.21%; in the assay with NIH3T3 it was -18.4%. Moreover, the compound was called inactive in the assay on KB-3-1.

As for `O=C(NCCO)c1cccc(-c2cc(Nc3ccc(OC(F)(F)F)cc3)ncn2)c1`, the max response in the assay on CRL-7250 was 0.504%; with HaCat, -14.2%; in the assay on KB-3-1, -22.2%; in the assay on NIH3T3 it was -22.6%.

`CC(C)C[C@H](CO)Nc1nc(S[C@@H](C)c2ccccc2)nc2nc(N)sc12`: the max response was 1.1% in the assay on CRL-7250, -4.79% with HaCat and 2.79% in the assay with NIH3T3. Further, in the assay on KB-3-1, the compound was called inactive.

As to `C=CC(C)(C)c1[nH]c2ccccc2c1C[C@@H]1NC(=O)[C@H](C)NC1=O`, the max response in the assay with CRL-7250 is -22.2%; in the assay on HaCat, 1.83%; in the assay on KB-3-1, 3.23%. Further, the compound was classed as inactive with NIH3T3.

For `C=C(C)C(=O)O[C@H]1[C@H]2C(=C)C(=O)O[C@@H]2/C=C(\CO)CC/C=C(/C=O)[C@@H]1O`, the results for the max response with CRL-7250, with HaCat and in the assay on NIH3T3 were -17.3%, -13.6% and -6.9%, respectively. Further, the result in the assay on KB-3-1 was inactive.

With `Cc1cn2c(n1)Cc1ccc(Cl)cc1C(c1ccc(N)cc1)=N2`, the max response is -3.82% with CRL-7250, 1.21% in the assay on HaCat, 1.16% in the assay on KB-3-1 and -15.7% with NIH3T3.

As to `Cc1cc(OCCCS(C)(=O)=O)cc(C)c1-c1cccc(COc2ccc3c(c2)OCC3CC(=O)O)c1` (stereo not drawn), the max response in the assay on CRL-7250 was -4.99%; in the assay on HaCat it was 0.974%; with KB-3-1 it was -3.22%. Further, in the assay with NIH3T3, the outcome was inactive.
